Whole data set: some 35,000 sequences, median “fluorescence intensity (a.u.)” near 10,000, cut for the highest 2% near 52,000. Shown is part of a subset that was picked to be rich in the highest values.
Each sequence was assayed against T1, OsWOX13 (Oryza sativa, UniProt Q5QMM3 1-267) (assay: protein-binding microarray (RPBM); PBS, 2% BSA, 51.3 ng/ul salmon testes DNA, 50 uM zinc acetate, 200 nM TF, 25 C, 1 h; high values mean tight binding). Settings: protein: recombinant; tags: N-terminal polyhistidine and DsRed monomer fusion (pET32a); label: CyDye5-dUTP incorporated in the synthesized complementary strand; 3' TTTTT single-stranded linker to array surface; dsDNA, one strand shown.
T1 sequence: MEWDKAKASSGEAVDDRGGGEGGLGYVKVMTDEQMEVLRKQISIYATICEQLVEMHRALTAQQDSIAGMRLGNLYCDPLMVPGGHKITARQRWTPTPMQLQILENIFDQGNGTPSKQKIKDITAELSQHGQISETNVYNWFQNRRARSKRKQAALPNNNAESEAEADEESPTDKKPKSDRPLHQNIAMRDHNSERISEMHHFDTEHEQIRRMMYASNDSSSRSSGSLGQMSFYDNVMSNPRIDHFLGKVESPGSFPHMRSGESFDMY
In short: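 Transcription factors were made in E. coli BL21-CodonPlus as N-terminal fusions to a polyhistidine tag and DsRed, then purified on Ni–NTA. After primer extension with Cy5-dUTP and blocking with 2% BSA, a custom Agilent array was exposed for 1 h at 25 °C to 200 nM protein in PBS, 2% BSA, salmon testes DNA and 50 µM zinc acetate. Washed arrays were scanned on an Axon 4000B, and the binding signal is per-feature fluorescence intensity in arbitrary units.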

Row | Sequence | binding signal
1 | TGGTGGTGGCTGGCGGCGGGGAGGATGAGAACGAGAGAAGCGGAGTCACCTAGTGCAG | 3920 fluorescence intensity (a.u.)
2 | GTTAGGGTTTTCTTTTGATTGTCAGGGTTTTCTTTTGATTCGGAGTCACCTAGTGCAG | 3960 fluorescence intensity (a.u.)
3 | TGCTTTATTATTTGATTGATTGATCACTTGTTGGATGGGACGGAGTCACCTAGTGCAG | 64200 fluorescence intensity (a.u.)
4 | TTGATTGATCTTTGGTTGGATGGATGCTTGATGATGTGCTCGGAGTCACCTAGTGCAG | 31900 fluorescence intensity (a.u.)
5 | GACAGGATTATCACCTATTTGTCAACAGTTCACCAGGAGCCGGAGTCACCTAGTGCAG | 3360 fluorescence intensity (a.u.)
6 | CACTGATTTTGATAGTTGAGGGACCCGTTGTATTTGATTTCGGAGTCACCTAGTGCAG | 21500 fluorescence intensity (a.u.)
7 | GCGAACTTAATTGCTGCTAGAATGCTGCTGAAATTGGTGACGGAGTCACCTAGTGCAG | 8360 fluorescence intensity (a.u.)
8 | CCCTCCAATCAAATTAACCTCCATATCTCTAGCAATCTGCCGGAGTCACCTAGTGCAG | 29800 fluorescence intensity (a.u.)
9 | CACCATAACTAATTAACAAGCCACCTATTTCCTCTTGACACGGAGTCACCTAGTGCAG | 10800 fluorescence intensity (a.u.)
10 | GGGGACATAAATCCTGATGATTTCCTCAACTTTGATCTTGCGGAGTCACCTAGTGCAG | 3630 fluorescence intensity (a.u.)
11 | TACTCCTGTTGATAGGTATATTGATCTGAATCATCTGGTACGGAGTCACCTAGTGCAG | 3790 fluorescence intensity (a.u.)
12 | TCTAGAGAATTAGCCCTGATTATAATGTGAGACTTTGCATCGGAGTCACCTAGTGCAG | 4870 fluorescence intensity (a.u.)
13 | GATATATGATTGACTCAAGTCTTATTGATAAACTTGGTCCCGGAGTCACCTAGTGCAG | 57500 fluorescence intensity (a.u.)
14 | ACTGATTAGTGGATATGCTTTATATATGTAATTAGGATGCCGGAGTCACCTAGTGCAG | 53000 fluorescence intensity (a.u.)
15 | TTTTGATGAAATAAACTATGAAAATCCTGTGAAATTCATGCGGAGTCACCTAGTGCAG | 7340 fluorescence intensity (a.u.)
16 | CTCCGATTAATGTGGAAATTTCTAACCTCTACAGCGAACGCGGAGTCACCTAGTGCAG | 6190 fluorescence intensity (a.u.)
17 | AACCGAAAATTATTATTTTAATCGGCGTGGTGTCCACTGGCGGAGTCACCTAGTGCAG | 4880 fluorescence intensity (a.u.)
18 | GTAATTAATTAACATTGCAATTAAGCACATAAGTTAATCACGGAGTCACCTAGTGCAG | 27000 fluorescence intensity (a.u.)
19 | TAAAATTAAATTTACAAGGGTTAATTCGCGAGTAATAACGCGGAGTCACCTAGTGCAG | 12300 fluorescence intensity (a.u.)
20 | CAAACTAGATTTGTTGCTAAATTGAATTGTTATGTCATTACGGAGTCACCTAGTGCAG | 22800 fluorescence intensity (a.u.)
21 | GCGTAATAGTAATAATTGATTAATGGTGACACGAGAAGGACGGAGTCACCTAGTGCAG | 46600 fluorescence intensity (a.u.)
22 | TTGTAATTAATTAACTGATTAATTAAACTGCATGAATTTTCGGAGTCACCTAGTGCAG | 60100 fluorescence intensity (a.u.)
23 | TGCTGGATTGTATTGATGTGTGTGCTTACCTAGTATAAATCGGAGTCACCTAGTGCAG | 3580 fluorescence intensity (a.u.)
